Results taken from PubChem BioAssay AID488969 (Vanderbilt High Throughput Screening Facility, 2010).
The full ranking holds about 110,000 compounds; the median of “z-score” is about -0.1, and the highest 2% start at about 2. The entries come from a sample that favours the highest values as a whole. The source made the active and inactive calls.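 How the source made its calls: active means z-score in the third read window above 3 or below -3; inactive means the rest.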

The compounds below were run against Metabotropic glutamate receptor 8 (Rattus norvegicus) (UniProt P70579) (assay: rat mGluR8 modulators via GIRK flux, primary screen, cell-based, thallium flux, HTS (AID 488969)). Settings: HEK293 rat mGluR8, GIRK (G protein-gated inwardly rectifying potassium channel) thallium flux, FluoZin2; at 10 µM; stronger effect = higher value; submaximal glutamate (EC20) added with thallium.
Chain of Metabotropic glutamate receptor 8 (Rattus norvegicus) (P70579 whole entry, looked up): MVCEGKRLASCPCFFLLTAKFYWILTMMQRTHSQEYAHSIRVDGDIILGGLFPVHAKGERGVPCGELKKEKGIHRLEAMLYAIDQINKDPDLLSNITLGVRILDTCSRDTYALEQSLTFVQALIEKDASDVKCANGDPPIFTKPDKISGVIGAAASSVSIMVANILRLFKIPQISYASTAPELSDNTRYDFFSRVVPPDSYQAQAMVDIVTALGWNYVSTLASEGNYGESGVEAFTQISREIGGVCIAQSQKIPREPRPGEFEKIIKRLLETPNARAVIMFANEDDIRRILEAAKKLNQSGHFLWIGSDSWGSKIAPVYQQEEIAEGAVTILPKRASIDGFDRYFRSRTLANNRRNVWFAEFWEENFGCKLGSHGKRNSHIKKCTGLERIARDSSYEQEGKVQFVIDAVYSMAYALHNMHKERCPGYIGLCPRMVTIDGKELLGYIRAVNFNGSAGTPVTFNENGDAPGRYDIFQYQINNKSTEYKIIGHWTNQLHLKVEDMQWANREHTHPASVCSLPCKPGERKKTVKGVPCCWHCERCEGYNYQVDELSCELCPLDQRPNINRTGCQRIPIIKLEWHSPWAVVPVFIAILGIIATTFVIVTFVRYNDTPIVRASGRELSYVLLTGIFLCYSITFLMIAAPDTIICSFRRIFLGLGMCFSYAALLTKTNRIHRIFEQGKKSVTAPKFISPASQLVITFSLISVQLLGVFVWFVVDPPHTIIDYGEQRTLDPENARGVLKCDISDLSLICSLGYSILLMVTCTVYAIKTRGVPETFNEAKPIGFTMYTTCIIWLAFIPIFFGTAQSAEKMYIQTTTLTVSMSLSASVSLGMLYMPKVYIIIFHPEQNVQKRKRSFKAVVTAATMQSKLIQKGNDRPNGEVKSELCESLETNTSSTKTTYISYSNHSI

Compared with `CNC(=S)Nc1cc(Cl)ccc1Oc1ccccc1`, `CCNC(=S)Nc1cc(Cl)ccc1Oc1ccccc1` is lower in z-score: 0.287 for the first, 0.269 for the second.

Going from `CCNC(=S)Nc1ccc(Cl)cc1Cl` to `O=C(CCC(=O)c1ccc(Oc2ccccc2)cc1)Nc1ccc(Cl)cc1Cl`, the z-score falls from 0.108 to 0.0353.

First: NC(=S)N/N=C/c1ccc(C(F)(F)F)cc1
Second: COc1cc(/C=N/NC(=O)CCn2nnc3ccccc32)ccc1O
The z-score of the first is higher: 0.721 for the first, -0.659 for the second.

Compared with `Cc1cc(C)n(-c2cc(N3CCN(S(=O)(=O)c4ccc5ccccc5c4)CC3)ccc2[N+](=O)[O-])n1`, `Cc1cc(N2CCN(Cc3ccccc3)CC2)n2nc(C)c(-c3ccccc3)c2n1` is higher in z-score: -0.296 for the first, 0.0393 for the second.

Compared with `S=C1NCCc2ccccc2C1c1ccccc1` (stereo not drawn), `O=C1c2ccccc2C(Nc2ccc3c(c2)OCCO3)N1c1ccccn1` (stereo not drawn) is higher in z-score: -0.276 for the first, 0.814 for the second.

Going from `O=C(CN1CCN(C(c2ccccc2)c2ccccc2)CC1)N1CCOCC1` to `O=C(NCC1CCN(c2ccc(S(=O)(=O)N3CCOCC3)cc2)CC1)c1cccc(Cl)c1`, the z-score rises from -0.28 to 0.0384.

First: COC(=O)C(NNc1ccccc1)(NC(=O)c1cccc(F)c1)C(F)(F)F (stereo not drawn)
Second: CCOC(=O)Cc1nnc(Nc2cccc(C)c2)c2ccccc12
The z-score of the first is higher: -0.19 for the first, -0.988 for the second.

Going from `CCOC(=O)c1cc2c(=O)n3cccc(C)c3nc2n(CC2CCCO2)c1=NC(C)=O` (stereo not drawn) to `Cc1cccc2cc(CN(Cc3cccs3)C(=S)NCC3CCCO3)c(=O)[nH]c12` (stereo not drawn), the z-score falls from -0.0779 to -0.229.

Compared with `O=C(COc1ccccc1Cl)Nc1cc(Cl)ccc1Oc1ccccc1`, `COc1cc(OC)c(NC(=O)CCNC(=O)Cn2ccc3ccccc3c2=O)cc1Cl` is lower in z-score: -0.0408 for the first, -0.293 for the second.

First: COc1cc(OC)c(NC(=O)CCNC(=O)Cn2cnc3ccccc3c2=O)cc1Cl
Second: COc1ccc(NC(=O)CCNC(=O)Cn2cnc3ccccc3c2=O)c(OC)c1
The z-score of the first is higher: 2.94 for the first, -0.512 for the second.

First: CCN(CC)S(=O)(=O)c1ccc(NC(=O)Cn2cnc3ccccc3c2=O)cc1
Second: CN(C)S(=O)(=O)c1cccc(NC(=O)Cn2cnc3ccccc3c2=O)c1
The z-score of the first is lower: -0.403 for the first, 0.0344 for the second.

Going from `C=CCc1ccccc1OCC(O)CN(CC)CC` (stereo not drawn) to `CCCCS(=O)CC(CS(=O)CCCC)OC(=O)c1ccccc1` (stereo not drawn), the z-score rises from 0.0462 to 0.895.

First: CCCNC(=O)Cn1cnc2sc(C(=O)N3CCN(c4ccc(F)cc4)CC3)c(C)c2c1=O
Second: CC1CC(C)CN(CCCNC(=O)CCNC(=O)Cn2ccc3ccccc3c2=O)C1 (stereo not drawn)
The z-score of the first is higher: -0.159 for the first, -1.48 for the second.

Going from `O=C(/C=C/c1cccc2ccccc12)NCCC1=CCCCC1` to `COc1ccc(/C=C/C(=O)NC(=S)NN2CCCCC2c2cccnc2)cc1` (stereo not drawn), the z-score rises from -0.101 to 0.454.

Going from `CC(C)(C)NS(=O)(=O)c1ccc(NS(C)(=O)=O)cc1` to `Nc1ccc(S(=O)(=O)N2CCCC2)cc1`, the z-score falls from -0.0947 to -0.115.

Compared with `CCCCc1ccc(Nc2ncnc3nc[nH]c23)cc1`, `CCOC(=O)c1ccc(Nc2ncnc3nc[nH]c23)cc1` is lower in z-score: 2.82 for the first, -0.0179 for the second.

First: c1ccc(COc2ccc(Nc3ncnc4nc[nH]c34)cc2)cc1
Second: C=CCC(NCc1ccccc1)c1ccc(C)o1 (stereo not drawn)
The z-score of the first is lower: 0.0418 for the first, 0.143 for the second.

First: COc1ccc(O)c(/C=N\NC(=O)CCn2nnc3ccccc32)c1
Second: COc1cccc(/C=N/NC(=O)CCn2nnc3ccccc32)c1
The z-score of the first is lower: -0.125 for the first, 2.1 for the second.

Going from `O=C(/C=C/c1ccc(Cl)cc1)NC(=S)NN1CCCCC1c1cccnc1` (stereo not drawn) to `COc1ccc(/C=C/C(=O)NC(=S)NN2CCCCC2c2cccnc2)cc1OC` (stereo not drawn), the z-score falls from 2.97 to 0.0576.

Going from `C=CCC(NCc1ccccc1)c1ccco1` (stereo not drawn) to `C=CCC(NC(C)c1ccccc1)c1ccco1` (stereo not drawn), the z-score falls from 2.42 to 0.174.

Going from `N#Cc1cnc(SCC(=O)c2ccccc2)nc1N` to `CSc1ccccc1NC(=O)c1ccoc1C`, the z-score falls from 0.0176 to -0.082.

Going from `Cc1cc(N2CCC(C)CC2)n2nc(C)c(-c3ccccc3)c2n1` to `Cc1cc(N2CCCCC2)n2ncc(-c3ccccc3)c2n1`, the z-score rises from -0.28 to -0.231.

Compared with `Cc1cc(N2CCOCC2)n2ncc(-c3ccccc3)c2n1`, `CCc1cccc(CC)c1NC(=S)N1CCn2cccc2C1c1cccnc1` (stereo not drawn) is higher in z-score: -0.401 for the first, 0.37 for the second.

First: O=S(=O)(c1ccc(S(=O)(=O)N2CCCC2)cc1)N1CCCCCC1
Second: CC1(C)C2CC=C(/C=N/NC(=O)c3ccc(Cl)cc3)C1C2 (stereo not drawn)
The z-score of the first is lower: 0.224 for the first, 0.355 for the second.

First: CCCCNC(=S)N/N=C/C1=CCC2CC1C2(C)C (stereo not drawn)
Second: C=C(C)CNC(=S)N/N=C/C1=CCC2CC1C2(C)C (stereo not drawn)
The z-score of the first is higher: 1.99 for the first, 0.611 for the second.

First: CC1CC(C)CN(CCCNC(=O)Cn2ncc3c(=O)oc4ccccc4c32)C1 (stereo not drawn)
Second: CCc1cc2c(cc3c(=O)n(CC(=O)NCCCN4CC(C)CC(C)C4)ncn32)s1 (stereo not drawn)
The z-score of the first is lower: -0.462 for the first, 2.41 for the second.

`S=C(Nc1ccccc1)Nc1cc(Cl)ccc1Oc1ccccc1` was tested, and the z-score was 3.43 (active).
With `S=C(Nc1ccc(Cl)cc1Cl)Nc1ccccc1Oc1ccccc1` the z-score was 4.54 (active).
In the case of `CCN(CC)S(=O)(=O)c1cc(NC(=O)Cn2cnc3ccccc3c2=O)ccc1C`, the z-score is reported as 3.32 (active).
`Cc1cc(N2CCC(C)CC2)n2ncc(-c3ccccc3)c2n1` was tested, and the z-score was 3.32 (active).
With `Cc1cc(N2CCOCC2)n2nc(C)c(-c3ccccc3)c2n1` the z-score was 4.01 (active).
In the case of `NS(=O)(=O)c1ccc(S(=O)(=O)N2CCCC2)cc1`, the z-score is reported as 3.11 (active).
